Test results from the supplement of paper PMC4466140.

How the values were obtained:
Experiment in all cases: SPOT peptide array binding signal intensity (averaged, normalized) (arbitrary units (background-subtracted, floor 0; scale differs between SH3 domains)); higher = stronger binding of the SH3 domain to the peptide
SpBzz1-D2 = molecular target: SpBzz1-D2
Outline: (§1)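 The binding signal is the normalized, background-subtracted spot intensity averaged over replicates; its arbitrary units differ between domains. It was obtained by incubating 10 μg/ml GST-fused SH3 domains from four yeast species overnight at 4°C in TBS-based blocking buffer on cellulose membranes with synthetic 15-mer peptides, cysteines replaced by serines, then detecting with anti-GST antibody, HRP anti-mouse secondary and luminol.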

SpCyk3 = molecular target: SpCyk3
Outline: as §1

SpHof1 = molecular target: SpHof1
Outline: as §1

SpHof1-2 = molecular target: SpHof1-2
Outline: as §1

SpHof1-3 = molecular target: SpHof1-3
Outline: as §1

SpHse1 = molecular target: SpHse1
Outline: as §1

SpLsb1 = molecular target: SpLsb1
Outline: as §1

SpLsb4 = molecular target: SpLsb4
Outline: as §1

SpMyo1 = molecular target: SpMyo1
Outline: as §1

SpNbp2 = molecular target: SpNbp2
Outline: as §1

SpPex13 = molecular target: SpPex13
Outline: as §1

SpRvs167 = molecular target: SpRvs167
Outline: as §1

SpSla1-D1-D2 = molecular target: SpSla1-D1-D2
Outline: as §1

SpSla1-D3 = molecular target: SpSla1-D3
Outline: as §1

AgAbp1 = molecular target: AgAbp1
Outline: as §1

AgBbc1 = molecular target: AgBbc1
Outline: as §1

AgBem1-D1 = molecular target: AgBem1-D1
Outline: as §1

AgBzz1-D1 = molecular target: AgBzz1-D1
Outline: as §1

AgBzz1-D2 = molecular target: AgBzz1-D2
Outline: as §1

AgCyk3 = molecular target: AgCyk3
Outline: as §1

AgFus1 = molecular target: AgFus1
Outline: as §1

AgHof1 = molecular target: AgHof1
Outline: as §1

AgHse1 = molecular target: AgHse1
Outline: as §1

AgLsb1 = molecular target: AgLsb1
Outline: as §1

AgLsb4 = molecular target: AgLsb4
Outline: as §1

AgMyo5 = molecular target: AgMyo5
Outline: as §1

AgNbp2 = molecular target: AgNbp2
Outline: as §1

AgRvs167 = molecular target: AgRvs167
Outline: as §1

AgSho1 = molecular target: AgSho1
Outline: as §1

AgSla1-D1-D2 = molecular target: AgSla1-D1-D2
Outline: as §1

AgSla1-D3 = molecular target: AgSla1-D3
Outline: as §1

CaAbp1-D1 = molecular target: CaAbp1-D1
Outline: as §1

CaAbp1-D2 = molecular target: CaAbp1-D2
Outline: as §1

CaBbc1 = molecular target: CaBbc1
Outline: as §1

CaBem1-D1 = molecular target: CaBem1-D1
Outline: as §1

CaBzz1-D1 = molecular target: CaBzz1-D1
Outline: as §1

CaBzz1-D2 = molecular target: CaBzz1-D2
Outline: as §1

CaCyk3 = molecular target: CaCyk3
Outline: as §1

CaFus1 = molecular target: CaFus1
Outline: as §1

CaHof1 = molecular target: CaHof1
Outline: as §1

CaHse1 = molecular target: CaHse1
Outline: as §1

CaLsb1 = molecular target: CaLsb1
Outline: as §1

CaLsb4 = molecular target: CaLsb4
Outline: as §1

CaMyo5 = molecular target: CaMyo5
Outline: as §1

CaNbp2 = molecular target: CaNbp2
Outline: as §1

CaRvs167 = molecular target: CaRvs167
Outline: as §1

CaRvs167-3 = molecular target: CaRvs167-3
Outline: as §1

CaSho1 = molecular target: CaSho1
Outline: as §1

CaSla1-D1-D2 = molecular target: CaSla1-D1-D2
Outline: as §1

CaSla1-D3 = molecular target: CaSla1-D3
Outline: as §1

ScAbp1 = molecular target: ScAbp1
Outline: as §1

ScBbc1 = molecular target: ScBbc1
Outline: as §1

ScBem1-D1 = molecular target: ScBem1-D1
Outline: as §1

ScBzz1-D1 = molecular target: ScBzz1-D1
Outline: as §1

ScBzz1-D2 = molecular target: ScBzz1-D2
Outline: as §1

ScCyk3 = molecular target: ScCyk3
Outline: as §1

ScFus1 = molecular target: ScFus1
Outline: as §1

ScHof1 = molecular target: ScHof1
Outline: as §1

ScHse1 = molecular target: ScHse1
Outline: as §1

ScLsb1 = molecular target: ScLsb1
Outline: as §1

ScLsb2 = molecular target: ScLsb2
Outline: as §1

ScLsb3 = molecular target: ScLsb3
Outline: as §1

ScLsb4 = molecular target: ScLsb4
Outline: as §1

ScMyo3 = molecular target: ScMyo3
Outline: as §1

ScMyo5 = molecular target: ScMyo5
Outline: as §1

ScNbp2 = molecular target: ScNbp2
Outline: as §1

ScPex13 = molecular target: ScPex13
Outline: as §1

ScRvs167 = molecular target: ScRvs167
Outline: as §1

ScSho1 = molecular target: ScSho1
Outline: as §1

ScSla1-D1-D2 = molecular target: ScSla1-D1-D2
Outline: as §1

ScSla1-D3 = molecular target: ScSla1-D3
Outline: as §1

SpAbp1-D1 = molecular target: SpAbp1-D1
Outline: as §1

SpBbc1 = molecular target: SpBbc1
Outline: as §1

SpBzz1-D1 = molecular target: SpBzz1-D1
Outline: as §1

B1: unnamed (peptide)
chain: FFRRSELYLPNSSKA
SpBzz1-D2
  SPOT peptide array binding signal intensity: ≤ 0
SpCyk3
  SPOT peptide array binding signal intensity: ≤ 0
SpHof1
  SPOT peptide array binding signal intensity: 65.2
SpHof1-2
  SPOT peptide array binding signal intensity: 6.75
SpHof1-3
  SPOT peptide array binding signal intensity: 455
SpHse1
  SPOT peptide array binding signal intensity: 552
SpLsb1
  SPOT peptide array binding signal intensity: 0.75
SpLsb4
  SPOT peptide array binding signal intensity: 7
SpMyo1
  SPOT peptide array binding signal intensity: 9
SpNbp2
  SPOT peptide array binding signal intensity: 3
SpPex13
  SPOT peptide array binding signal intensity: 10
SpRvs167
  SPOT peptide array binding signal intensity: 6.67
SpSla1-D1-D2
  SPOT peptide array binding signal intensity: ≤ 0
SpSla1-D3
  SPOT peptide array binding signal intensity: 35

B2: unnamed (peptide)
chain: ILARAILTIPRVLDK
AgAbp1
  SPOT peptide array binding signal intensity: 2
AgBbc1
  SPOT peptide array binding signal intensity: 50
AgBem1-D1
  SPOT peptide array binding signal intensity: 162
AgBzz1-D1
  SPOT peptide array binding signal intensity: 107
AgBzz1-D2
  SPOT peptide array binding signal intensity: 121
AgCyk3
  SPOT peptide array binding signal intensity: 11
AgFus1
  SPOT peptide array binding signal intensity: 1100
AgHof1
  SPOT peptide array binding signal intensity: 34.5
AgHse1
  SPOT peptide array binding signal intensity: 500
AgLsb1
  SPOT peptide array binding signal intensity: 1.5
AgLsb4
  SPOT peptide array binding signal intensity: 1390
AgMyo5
  SPOT peptide array binding signal intensity: 1
AgNbp2
  SPOT peptide array binding signal intensity: 279
AgRvs167
  SPOT peptide array binding signal intensity: 12
AgSho1
  SPOT peptide array binding signal intensity: 516
AgSla1-D1-D2
  SPOT peptide array binding signal intensity: 58
AgSla1-D3
  SPOT peptide array binding signal intensity: 12
CaAbp1-D1
  SPOT peptide array binding signal intensity: 30
CaAbp1-D2
  SPOT peptide array binding signal intensity: 20
CaBbc1
  SPOT peptide array binding signal intensity: 68.5
CaBem1-D1
  SPOT peptide array binding signal intensity: 33.5
CaBzz1-D1
  SPOT peptide array binding signal intensity: 625
CaBzz1-D2
  SPOT peptide array binding signal intensity: 247
CaCyk3
  SPOT peptide array binding signal intensity: 35
CaFus1
  SPOT peptide array binding signal intensity: 1530
CaHof1
  SPOT peptide array binding signal intensity: 2.25
CaHse1
  SPOT peptide array binding signal intensity: 130
CaLsb1
  SPOT peptide array binding signal intensity: 2.25
CaLsb4
  SPOT peptide array binding signal intensity: 62.5
CaMyo5
  SPOT peptide array binding signal intensity: 12.5
CaNbp2
  SPOT peptide array binding signal intensity: 290
CaRvs167
  SPOT peptide array binding signal intensity: 99.3
CaRvs167-3
  SPOT peptide array binding signal intensity: 854
CaSho1
  SPOT peptide array binding signal intensity: 1420
CaSla1-D1-D2
  SPOT peptide array binding signal intensity: 15
CaSla1-D3
  SPOT peptide array binding signal intensity: 118
ScAbp1
  SPOT peptide array binding signal intensity: 6
ScBbc1
  SPOT peptide array binding signal intensity: 3.5
ScBem1-D1
  SPOT peptide array binding signal intensity: 8
ScBzz1-D1
  SPOT peptide array binding signal intensity: 41.5
ScBzz1-D2
  SPOT peptide array binding signal intensity: 299
ScCyk3
  SPOT peptide array binding signal intensity: 70
ScFus1
  SPOT peptide array binding signal intensity: 1530
ScHof1
  SPOT peptide array binding signal intensity: 0.5
ScHse1
  SPOT peptide array binding signal intensity: 1470
ScLsb1
  SPOT peptide array binding signal intensity: 11.5
ScLsb2
  SPOT peptide array binding signal intensity: 55
ScLsb3
  SPOT peptide array binding signal intensity: 117
ScLsb4
  SPOT peptide array binding signal intensity: 5
ScMyo3
  SPOT peptide array binding signal intensity: ≤ 0
ScMyo5
  SPOT peptide array binding signal intensity: ≤ 0
ScNbp2
  SPOT peptide array binding signal intensity: 305
ScPex13
  SPOT peptide array binding signal intensity: 59.2
ScRvs167
  SPOT peptide array binding signal intensity: 4.83
ScSho1
  SPOT peptide array binding signal intensity: 1560
ScSla1-D1-D2
  SPOT peptide array binding signal intensity: 145
ScSla1-D3
  SPOT peptide array binding signal intensity: 18
SpAbp1-D1
  SPOT peptide array binding signal intensity: 7.5
SpBbc1
  SPOT peptide array binding signal intensity: 56.5
SpBzz1-D1
  SPOT peptide array binding signal intensity: 553
SpBzz1-D2
  SPOT peptide array binding signal intensity: 1.5
SpCyk3
  SPOT peptide array binding signal intensity: 8.5
SpHof1
  SPOT peptide array binding signal intensity: 82.2
SpHof1-2
  SPOT peptide array binding signal intensity: 8.5
SpHof1-3
  SPOT peptide array binding signal intensity: 158
SpHse1
  SPOT peptide array binding signal intensity: 613
SpLsb1
  SPOT peptide array binding signal intensity: 2.25
SpLsb4
  SPOT peptide array binding signal intensity: 42
SpMyo1
  SPOT peptide array binding signal intensity: 1.5
SpNbp2
  SPOT peptide array binding signal intensity: 207
SpPex13
  SPOT peptide array binding signal intensity: 131
SpRvs167
  SPOT peptide array binding signal intensity: 39.2
SpSla1-D1-D2
  SPOT peptide array binding signal intensity: ≤ 0
SpSla1-D3
  SPOT peptide array binding signal intensity: 10
